# Reference: PubChem BioAssay (NCI)
# Compounds without any hit were thinned out: in the full panel of roughly 83,000, 20% have a hit.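 Testing used 96-well plates and a 48-hour single-concentration exposure. Example: -40 means 40% of the starting cells died.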 A number with no mark means an inactive call. The source made the active and inactive calls. Rule for the calls: active = growth percent below 10; inactive = the rest.
# Experiments:
# Experiment in all cases: NCI-60 one-dose screen, 48 h (100 = growth as untreated, 0 = no growth, -100 = all killed)
# RPMI-8226 leukemia = settings: 10 µM unless noted
# OVCAR-8 ovarian = settings: 10 µM unless noted
# OVCAR-4 ovarian = settings: 10 µM unless noted
# SK-OV-3 ovarian = settings: 10 µM unless noted
# IGROV1 ovarian = settings: 10 µM unless noted
# OVCAR-3 ovarian = settings: 10 µM unless noted
# HS 578T breast = settings: 10 µM
# NCI/ADR-RES ovarian = settings: 10 µM unless noted
# T-47D breast = settings: 10 µM unless noted
# BT-549 breast = settings: 10 µM unless noted
# MDA-MB-435 melanoma = settings: 10 µM unless noted
# SW-620 colon = settings: 10 µM unless noted
# MCF7 breast = settings: 10 µM unless noted
# HCT-116 colon = settings: 10 µM unless noted
# HCC-2998 colon = settings: 10 µM unless noted
# KM12 colon = settings: 10 µM unless noted
# OVCAR-5 ovarian = settings: 10 µM unless noted
SMILES,growth (RPMI-8226 leukemia),growth (OVCAR-8 ovarian),growth (OVCAR-4 ovarian),growth (SK-OV-3 ovarian),growth (IGROV1 ovarian),growth (OVCAR-3 ovarian),growth (HS 578T breast),growth (NCI/ADR-RES ovarian),growth (T-47D breast),growth (BT-549 breast) [%],growth (MDA-MB-435 melanoma),growth (SW-620 colon),growth (MCF7 breast),growth (HCT-116 colon),growth (HCC-2998 colon),growth (KM12 colon),growth (OVCAR-5 ovarian)
NC(=O)Nc1ccc2ncnc(Nc3cccc(O)c3)c2c1,112%,98.9%,112%,87.5%,107%,82.8%,105%,96.7%,76.6%,108,101%,99.1%,97.3%,109%,102%,96.1%,–
CCOc1c(C#N)c2c(N)ncnc2n1C1OC(CO)C(O)C1O (centres undefined),–,89.6%,56.1%,52.9%,-57.7% (active),-41.4% (active),50.9%,62.4%,15.4%,–,18.1%,4.66% (active),-3.56% (active),3.41% (active),84.1%,10.6%,83.6%
N#Cc1c(N)n(C2OC(CO)C(O)C2O)c2ncnc(N)c12 (centres undefined),–,-13.1% (active),0.621% (active),-0.358% (active),-63% (active),-62.1% (active),-19.2% (active),-7.81% (active),-46.2% (active),–,-58.4% (active),-33.3% (active),-21.1% (active),4.76% (active),-35.2% (active),-3.95% (active),-11.4% (active)
CCCCCNCCCCCNc1cc(OC)cc2cccnc12,–,101%,37.1%,–,98.3%,75.6%,102%,88.6%,68.1%,69.2,103%,90.9%,50.6%,63.5%,93.4%,103%,87.2%
O=C(O)Cn1ccc2ccccc21,–,92.6%,97.8%,134%,-6.06% (active),104%,108%,–,135%,–,108%,99.1%,96.4%,96.9%,104%,109%,100%
COc1cc(/C=C/C(=O)c2ccc(NC(=O)CSc3nnc(-c4ccc(Cl)cc4)n3-c3ccccc3)cc2)cc(OC)c1OC,9.23% (active),62.3%,–,–,74.7%,–,92.9%,87.9%,47.5%,59.6,64.4%,68.2%,20.8%,7.2% (active),76.2%,67.9%,128%
COc1ccc(C(=O)C(CN(C)C)c2ccccc2)cc1 (centres undefined),9.15% (active),17%,–,110%,1.31% (active),0.0357% (active),-13.8% (active),9.35% (active),9.93% (active),12.9,25.4%,-84.7% (active),-1.32% (active),-99.1% (active),93.9%,6.49% (active),44.3%
Cc1nc([C@H]2CC[C@H]3[C@@H]4CCC5=CC(=O)CC[C@]5(C)[C@H]4CC[C@]23C)cs1,–,47.9%,27.4%,85.3%,109%,95.9%,104%,43.7%,42%,–,66.8%,73.3%,55.2%,–,61.1%,65.9%,91.4%
